# In publication PMC8384837, “Expanding the binding specificity for RNA recognition by a PUF domain”:
# Legend:
# Experiment in all cases: yeast three-hybrid, YBZ-1, SC-Leu-His + 0.5 mM 3-AT, 4 days
# Settings in all cases: tags: N-Gal4 AD-HA kept; label: inside an RPR1-promoter hybrid RNA with tandem MS2 sites; ssRNA
# PUM1 PUF domain R8-KRT = PUM1 PUF domain R8-KRT (Homo sapiens, UniProt Q14671 828-1176, N1122K;Y1123R;Q1126T)
# Procedure, shortened: (§1)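 Matching RNA elements and Pumilio-1 PUF domain libraries, randomized at the three base-contacting residues of every repeat, were co-expressed from a centromeric plasmid in strain YBZ-1 (LexA–MS2 coat fusion, HIS3 reporter). The repeat regions were PCR-amplified and Illumina-sequenced from cells grown four days on SC-Leu (input) or SC-Leu-His + 0.5 mM 3-AT (selection). The interaction score is the log change in variant frequency from input to selection. It is computed in log2, with a pseudocount of 1 for absent variants.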
# PUM1 PUF domain R8-HHK = PUM1 PUF domain R8-HHK (Homo sapiens, UniProt Q14671 828-1176, N1122H;Y1123H;Q1126K)
# Procedure, shortened: as §1
# PUM1 PUF domain R8-KWN = PUM1 PUF domain R8-KWN (Homo sapiens, UniProt Q14671 828-1176, N1122K;Y1123W;Q1126N)
# Procedure, shortened: as §1
# PUM1 PUF domain R1-RKR = PUM1 PUF domain R1-RKR (Homo sapiens, UniProt Q14671 828-1176, S863R;R864K;Q867R)
# Procedure, shortened: as §1
# PUM1 PUF domain R6-RVT = molecular target: T1, PUM1 PUF domain R6-RVT (Homo sapiens, UniProt Q14671 828-1176, N1043R;Y1044V;Q1047T)
# T1 sequence: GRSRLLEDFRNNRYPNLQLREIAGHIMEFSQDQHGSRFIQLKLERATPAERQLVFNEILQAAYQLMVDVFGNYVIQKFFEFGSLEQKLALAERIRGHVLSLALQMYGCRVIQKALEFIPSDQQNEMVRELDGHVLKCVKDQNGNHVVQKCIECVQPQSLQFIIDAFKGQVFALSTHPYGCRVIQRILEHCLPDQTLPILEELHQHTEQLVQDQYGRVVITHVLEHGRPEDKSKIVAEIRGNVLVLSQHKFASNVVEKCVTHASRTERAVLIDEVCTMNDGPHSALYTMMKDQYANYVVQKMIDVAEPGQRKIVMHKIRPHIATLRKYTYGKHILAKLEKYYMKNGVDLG
# Procedure, shortened: as §1
# PUM1 PUF domain R4-HHN = PUM1 PUF domain R4-HHN (Homo sapiens, UniProt Q14671 828-1176, N971H;Q975N)
# Procedure, shortened: as §1
# PUM1 PUF domain R5-RYC = PUM1 PUF domain R5-RYC (Homo sapiens, UniProt Q14671 828-1176, C1007R;R1008Y;Q1011C)
# Procedure, shortened: as §1
# PUM1 PUF domain R7-GVV = PUM1 PUF domain R7-GVV (Homo sapiens, UniProt Q14671 828-1176, S1079G;N1080V;E1083V)
# Procedure, shortened: as §1
# PUM1 PUF domain R3-LSQ = PUM1 PUF domain R3-LSQ (Homo sapiens, UniProt Q14671 828-1176, C935L;R936S)
# Procedure, shortened: as §1
# PUM1 PUF domain R3-DYG = PUM1 PUF domain R3-DYG (Homo sapiens, UniProt Q14671 828-1176, C935D;R936Y;Q939G)
# Procedure, shortened: as §1
# PUM1 PUF domain R7-KYF = PUM1 PUF domain R7-KYF (Homo sapiens, UniProt Q14671 828-1176, S1079K;N1080Y;E1083F)
# Procedure, shortened: as §1
sequence,measurement,setting,value
GGCUAGAACUAGUGGAUCCCCCGGCGCCCGGCGGCUCGAGCCCGGGUAAGCGUAAAUAGUCUGCAUGCCGCCGGGCGCCAUGCCUGCAGGUCGACUCUAGAAAACAUG,binding signal,PUM1 PUF domain R8-KRT,2.71 log2 enrichment (interaction score)
same,binding signal,PUM1 PUF domain R8-HHK,3.15 log2 enrichment (interaction score)
same,binding signal,PUM1 PUF domain R8-KWN,2.89 log2 enrichment (interaction score)
GGCUAGAACUAGUGGAUCCCCCGGCGCCCGGCGGCUCGAGCCCGGGUAAGUGUAAAUUGUCUGCAUGCCGCCGGGCGCCAUGCCUGCAGGUCGACUCUAGAAAACAUG,binding signal,PUM1 PUF domain R1-RKR,3.15 log2 enrichment (interaction score)
GGCUAGAACUAGUGGAUCCCCCGGCGCCCGGCGGCUCGAGCCCGGGUAAGUGCAAAUAGUCUGCAUGCCGCCGGGCGCCAUGCCUGCAGGUCGACUCUAGAAAACAUG,binding signal,PUM1 PUF domain R6-RVT,4.2 log2 enrichment (interaction score)
GGCUAGAACUAGUGGAUCCCCCGGCGCCCGGCGGCUCGAGCCCGGGUAAGUGUAUAUAGUCUGCAUGCCGCCGGGCGCCAUGCCUGCAGGUCGACUCUAGAAAACAUG,binding signal,PUM1 PUF domain R4-HHN,6.48 log2 enrichment (interaction score)
GGCUAGAACUAGUGGAUCCCCCGGCGCCCGGCGGCUCGAGCCCGGGUAAGUGUUAAUAGUCUGCAUGCCGCCGGGCGCCAUGCCUGCAGGUCGACUCUAGAAAACAUG,binding signal,PUM1 PUF domain R5-RYC,4.89 log2 enrichment (interaction score)
GGCUAGAACUAGUGGAUCCCCCGGCGCCCGGCGGCUCGAGCCCGGGUAAGUUUAAAUAGUCUGCAUGCCGCCGGGCGCCAUGCCUGCAGGUCGACUCUAGAAAACAUG,binding signal,PUM1 PUF domain R7-GVV,2.6 log2 enrichment (interaction score)
GGCUAGAACUAGUGGAUCCCCCGGCGCCCGGCGGCUCGAGCCCGGGUAAGUGUAAUUAGUCUGCAUGCCGCCGGGCGCCAUGCCUGCAGGUCGACUCUAGAAAACAUG,binding signal,PUM1 PUF domain R3-LSQ,4.75 log2 enrichment (interaction score)
same,binding signal,PUM1 PUF domain R3-DYG,1.49 log2 enrichment (interaction score)
GGCUAGAACUAGUGGAUCCCCCGGCGCCCGGCGGCUCGAGCCCGGGUAAGUCUAAAUAGUCUGCAUGCCGCCGGGCGCCAUGCCUGCAGGUCGACUCUAGAAAACAUG,binding signal,PUM1 PUF domain R7-KYF,6.02 log2 enrichment (interaction score)
